Source: PubChem BioAssay (NCI)
This is part of a sample that, as a whole, favours compounds with a hit. Of some 79,000 tested, about 15% had one in any assay. Calls of active or inactive are those of the source. Rule as the data show it: active = growth inhibition above about 70%; inactive = the rest.

What was measured:
[1] = NCI Yeast Anticancer Drug Screen. Data for the rad52 strain (AID 147);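 also: 0% = growth of vehicle-treated control cultures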; settings: S. cerevisiae rad52 mutant growth inhibition, hits give high values
Procedure, shortened: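 Compounds are applied to a genetically defined yeast strain lacking normal DNA damage repair, and inhibition of growth is expressed relative to cultures given vehicle only.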

[2] = NCI Yeast Anticancer Drug Screen. Data for the wt1 strain (AID 149);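 also: 0% = growth of vehicle-treated wt1 cultures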; settings: S. cerevisiae wt1 strain (SPY 50644) growth inhibition, hits give high values
Procedure, shortened: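 Growth inhibition read against vehicle controls after compound exposure of the wt1 yeast strain.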

[3] = NCI Yeast Anticancer Drug Screen. Data for the rad50EPP+ strain (AID 151);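 also: 0% = growth of vehicle-treated control cultures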; settings: S. cerevisiae rad50 mutant strain, hits give high values
Procedure, shortened: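 Compounds were applied to the rad50EPP+ yeast strain, which bears a defined DNA repair alteration, and growth inhibition was determined relative to vehicle-treated cultures.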

[4] = NCI Yeast Anticancer Drug Screen. Data for the mgt1 strain (AID 153); settings: S. cerevisiae mgt1 mutant growth inhibition, hits give high values
Procedure, shortened: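 Strain: mgt1 yeast, one of a set carrying defined DNA damage repair or cell cycle control alterations. Compound-treated growth compared with vehicle.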

[5] = NCI Yeast Anticancer Drug Screen. Data for the rad50 strain (AID 155);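 also: 0% = growth of vehicle-only cultures of the same strain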; settings: S. cerevisiae rad50 strain growth inhibition, hits give high values
Procedure, shortened: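 Readout: growth inhibition relative to vehicle-treated cultures. Compound exposure was carried out in a genetically defined yeast strain deficient in DNA damage repair.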

[6] = NCI Yeast Anticancer Drug Screen. Data for the mec2-1 strain (AID 157); settings: S. cerevisiae mec2-1 strain, hits give high values
Procedure, shortened: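 Strain: mec2-1 (DNA repair/cell cycle alteration). Compound exposure, then growth measured; inhibition expressed relative to vehicle.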

[7] = NCI Yeast Anticancer Drug Screen. Data for the rad14 strain (AID 159);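 also: 0% = growth of vehicle-treated control cultures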; settings: S. cerevisiae rad14 strain growth inhibition, hits give high values
Procedure, shortened: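 Growth inhibition vs vehicle controls; genetically altered yeast strain (DNA damage repair defect) treated with test compounds.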

[8] = NCI Yeast Anticancer Drug Screen. Data for the sgs1 mgt1 strain (AID 161);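 also: 0% = growth of cultures given vehicle only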; settings: S. cerevisiae sgs1 mgt1 strain, hits give high values
Procedure, shortened: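 Inhibition of yeast growth, normalised to vehicle-treated controls, is reported for a strain bearing genetic alterations in DNA damage repair.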

[9] = NCI Yeast Anticancer Drug Screen. Data for the CLN2oe strain (AID 163);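 also: 0% = growth of vehicle-only control cultures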; settings: S. cerevisiae CLN2oe strain, hits give high values
Procedure, shortened: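 Growth of a genetically modified yeast strain is measured after compound exposure and compared with cultures given vehicle alone.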

[10] = NCI Yeast Anticancer Drug Screen. Data for the cln2 rad14 strain (AID 165);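 also: 0% = growth equal to vehicle treated cultures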; settings: S. cerevisiae cln2 rad14 strain, hits give high values
Procedure, shortened: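 Compounds are applied to the cln2 rad14 yeast strain, and growth is then compared with that of vehicle-treated cultures to give inhibition.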

[11] = NCI Yeast Anticancer Drug Screen. Data for the bub3 strain (AID 167); settings: S. cerevisiae bub3 mutant strain, hits give high values
Procedure, shortened: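 Readout: yeast growth inhibition, expressed relative to vehicle-only wells. The test organism is a mutant strain from a panel with lesions in DNA repair or checkpoint genes.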

[12] = NCI Yeast Anticancer Drug Screen. Data for the wt2 strain (AID 169);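 also: 0% = growth of vehicle-treated yeast cultures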; settings: S. cerevisiae wt2 strain growth inhibition, hits give high values
Procedure, shortened: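 This strain belongs to a panel of yeast strains with defined genetic alterations in DNA damage repair or cell cycle control. Compounds are applied, and growth inhibition is measured against vehicle-treated cultures.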

[13] = NCI Yeast Anticancer Drug Screen. Data for the mlh1 strain (AID 171);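 also: 0% = growth of vehicle-treated control cultures of the same strain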; settings: S. cerevisiae mlh1 strain growth inhibition, hits give high values
Procedure, shortened: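 Growth of the mutant yeast strain after compound exposure, expressed as inhibition relative to vehicle-only controls.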

[14] = NCI Yeast Anticancer Drug Screen. Data for the sgs1 strain (AID 173);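 also: 0% = growth of vehicle-only control cultures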; settings: S. cerevisiae sgs1 mutant, hits give high values
Procedure, shortened: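 Growth of a yeast strain bearing a defined genetic alteration is measured after compound treatment. Inhibition is expressed relative to vehicle-only controls.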

[15] = NCI Yeast Anticancer Drug Screen. Data for the mlh1 rad18 strain (AID 175); settings: S. cerevisiae mlh1 rad18 strain growth inhibition, hits give high values
Procedure, shortened: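 Read-out is yeast growth inhibition, calculated against vehicle-only controls. The compound was applied to a strain engineered with DNA damage repair alterations.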

[16] = NCI Yeast Anticancer Drug Screen. Data for the rad18 strain (AID 177); settings: S. cerevisiae rad18 mutant growth inhibition, hits give high values
Procedure, shortened: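 Growth of the mutant yeast strain after compound exposure, normalised to vehicle-only cultures.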

[17] = at 5.0 µM (retest, dose inferred, filed as 0.5)
[18] = at 50.0 µM (retest, dose inferred, filed as 5.0)

Measured: growth inhibition

CC1CN(/N=C\c2ccc([N+](=O)[O-])o2)C(=O)O1 (stereo not drawn)
active: [5]; at 50.0 µM 75.7% | [5]; at 100.0 µM 72% | [8]; [18] 83% | [8]; at 50.0 µM 86.1% | [14]; at 100.0 µM 87% | [15]; [18] 71% | [15]; at 50.0 µM 85.8% | [16]; at 1.2 µM 78% | [16]; at 3.7 µM 85% | [16]; at 11.0 µM 88% | [16]; at 33.0 µM 93% | [16]; at 100.0 µM 97%
inactive: [1]; at 1.2 µM 1% | [1]; at 3.7 µM 3% | [1]; at 11.0 µM 9% | [1]; at 33.0 µM 19% | [1]; at 100.0 µM 59% | [2]; at 1.2 µM -2% | [2]; at 3.7 µM -2% | [2]; at 11.0 µM -2% | [2]; at 33.0 µM 1% | [2]; at 100.0 µM 10% | [3]; at 1.2 µM 0% | [3]; at 3.7 µM -1% | [3]; at 11.0 µM 4% | [3]; at 33.0 µM 15% | [3]; at 100.0 µM 48% | [4]; at 1.2 µM -1% | [4]; at 3.7 µM -1% | [4]; at 11.0 µM -1% | [4]; at 33.0 µM -1% | [4]; at 100.0 µM 9% | [5]; at 1.2 µM 9% | [5]; at 3.7 µM 46% | [5]; [17] 8% | [5]; at 11.0 µM 32% | [5]; at 33.0 µM 24% | [5]; [18] 53% | [6]; at 1.2 µM 2% | [6]; at 3.7 µM 4% | [6]; [17] -25% | [6]; at 11.0 µM 6% | [6]; at 33.0 µM 12% | [6]; [18] 46% | [6]; at 50.0 µM 20.6% | [6]; at 100.0 µM 45% | [7]; at 1.2 µM 0% | [7]; at 3.7 µM -3% | [7]; at 11.0 µM -2% | [7]; at 33.0 µM 10% | [7]; at 100.0 µM 47% | [8]; [17] 27% | [9]; at 1.2 µM -7% | [9]; at 3.7 µM -6% | [9]; at 11.0 µM -3% | [9]; at 33.0 µM -7% | [9]; at 100.0 µM -6% | [10]; [17] -3% | [10]; [18] 45% | [10]; at 50.0 µM 18.9% | [11]; at 1.2 µM -1% | [11]; at 3.7 µM 3% | [11]; [17] -8% | [11]; at 11.0 µM 0% | [11]; at 33.0 µM 2% | [11]; [18] 14% | [11]; at 50.0 µM 14.1% | [11]; at 100.0 µM 9% | [12]; at 1.2 µM -3% | [12]; at 3.7 µM 6% | [12]; at 11.0 µM -3% | [12]; at 33.0 µM -1% | [12]; at 100.0 µM 18% | [13]; at 1.2 µM 0% | [13]; at 3.7 µM -2% | [13]; at 11.0 µM -1% | [13]; at 33.0 µM 3% | [13]; at 100.0 µM 16% | [14]; at 1.2 µM 7% | [14]; at 3.7 µM 11% | [14]; at 11.0 µM 27% | [14]; at 33.0 µM 56% | [15]; [17] 18%
